USP10 inh: blocks human USP10 ubiquitin-rhodamine cleavage. 47,000 compounds, 1.1% hits. AID 1645856. Q14694. purified USP10, Ub-rhodamine fluorescence, 60 min. inhibition, % at 20 µM
USP7 block: inhibitors of human USP7 deubiquitinase | purified USP7, Ub-rhodamine cleavage fluorescence | inhibition, % at 20 µM | 47,000 compounds, 0.3% hits | Q93009 | AID 1645854
UCHL1 inh: human UCHL1 deubiquitinase inhibition; inhibition, % at 20 µM; purified UCHL1, Ub-rhodamine cleavage fluorescence; 47,000 compounds, 0.2% hits; P09936
OTUD3 block: inhibitors of human OTUD3 deubiquitinase; inhibition, % at 25 µM; purified OTUD3, Ub-rhodamine fluorescence, 2 h; Q5T2D3; 47,000 compounds, 0.7% hits
Target sequence (Q5T2D3 whole entry, looked up): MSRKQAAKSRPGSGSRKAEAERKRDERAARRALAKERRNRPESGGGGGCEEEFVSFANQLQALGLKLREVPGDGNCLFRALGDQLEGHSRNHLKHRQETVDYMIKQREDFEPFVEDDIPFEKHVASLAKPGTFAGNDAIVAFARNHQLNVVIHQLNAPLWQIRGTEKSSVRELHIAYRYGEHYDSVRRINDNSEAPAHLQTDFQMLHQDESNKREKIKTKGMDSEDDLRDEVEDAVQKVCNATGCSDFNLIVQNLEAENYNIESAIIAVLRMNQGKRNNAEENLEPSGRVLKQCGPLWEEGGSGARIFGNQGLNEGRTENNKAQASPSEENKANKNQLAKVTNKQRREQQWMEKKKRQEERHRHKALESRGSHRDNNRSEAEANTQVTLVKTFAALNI
* = called active by the depositor. Sampled rows, rich in hits. Any-hit rate of the full collection: about 1.5%. Cut-off read from the data, not from the text of the source: active = inhibition above about 30%; inactive = the rest.

SMILES | USP10 inh | USP7 block | UCHL1 inh | OTUD3 block
CCOC(=O)c1cc2c(=O)n3ccccc3nc2n(Cc2ccco2)c1=NC(=O)COc1ccc2ccccc2c1 | -18 | 27 | 43* | -41
Cc1c(CN2CCN(C(C)C)CC2)nnn1-c1ccc(F)cc1 | -4 | -4 | -4 | -10
CCCCCCCc1cc(O)cc(O)c1 | 8 | 8 | 6 | 6
CC(=O)Nc1cc(-c2ccccc2)nn(C(C)C(=O)Nc2ccc(C(C)=O)cc2)c1=O (stereo not given) | -7 | -2 | -3 | -9
CCc1ccc(NC(=O)Cn2c(=O)n(Cc3ccccc3)c(=O)c3nn(CC)cc32)cc1 | 56* | 32* | 5 | 18
COc1ccccc1CNC(=O)CCCCn1c(=O)c2ccccc2n(CC(=O)Nc2ccc(C)cc2C)c1=O | 50* | 16 | 3 | 19
Cc1ncccc1C(=O)N1CCC(c2nc3ccc(F)cc3cc2C(N)=O)CC1 | 3 | -2 | -2 | -5
N#C/C(=C/c1ccc(OCc2cccc(C(=O)O)c2)cc1)c1ccccc1 | 23 | 1 | -2 | 5
COc1cccc(NC(=O)Cn2cc(C(=O)c3ccc(C)cc3)c(=O)c3cc(Cl)ccc32)c1 | 43* | 35* | 13 | 0
Cc1cc(C(=O)N2CCC3(CC2)COc2ccccc2S(=O)(=O)N(C)C3)n[nH]1 | 0 | 0 | -2 | 5
Cc1nc2c(nnn2C[C@@H]2CCCN(C(=O)c3ccc(C(F)(F)F)cc3)C2)c(=O)[nH]1 | 1 | 2 | -1 | 5
O=C(Cn1cc(S(=O)(=O)N2CCCC2)ccc1=O)Nc1ccc(F)cc1 | 2 | 3 | 3 | 10
COc1cccc(NC(=O)Cn2c3ccccc3n3c(=O)cc(-c4ccccc4)nc23)c1 | 49* | 27 | 3 | 10
CC(C)=CCC/C(C)=C/CC/C(C)=C/COc1c(O)cc(C=O)c(C=O)c1O | 78* | 93* | 92* | 84*
Cc1ccc(CC(=O)Nc2ccc(C)cc2-c2n[nH]c(C3CC3)n2)cc1 | 30* | 9 | 7 | -7
CCc1cccc(CC)c1NC(=O)COC(=O)c1cc2cccc(OC)c2oc1=O | 33* | 22 | 3 | 6
Cc1ccc(CNC(=O)c2cccc(-c3cnc(NC4CCCCC4)nc3)c2)cc1 | 4 | 1 | 0 | -3
Cn1c2ccccc2c(=O)c2c(=O)n(-c3cccc(Cl)c3)c(-c3cccs3)nc21 | 63* | 66* | 29 | -7
O=C(Nc1ccc2n[nH]nc2c1)c1ccc(Cl)c(Cl)c1 | 8 | 2 | 0 | 40*
O=C(CCc1ccc2[nH]ccc2c1)N1CCCCCC1 | -8 | -5 | -2 | -10
O=C(Nc1cccc([N+](=O)[O-])c1)Nc1ccc2snnc2c1 | 56* | 84* | 68* | -1
Cc1ccccc1CC(=O)Nc1nnc(C2CC2)s1 | 0 | 0 | -3 | -3
COc1c(O)c(O)c2c(=O)cc(-c3ccc(O)cc3)oc2c1OC | 14 | -45 | 12 | 46*
CCOC(=O)c1[nH]c(C)c(CN(CC2CCCO2)C(=O)c2ccco2)c1C (stereo not given) | -1 | 2 | -1 | 0
Cc1cc(C)nc(SCC(=O)N(Cc2ccco2)C2(C(=O)Nc3c(C)cccc3C)CCCCC2)n1 | 16 | 7 | 2 | 57*
SMILES | USP10 inh | USP7 block | UCHL1 inh | OTUD3 block
CCc1ccc(S(=O)(=O)c2cn(CC(=O)Nc3ccccc3)c3ccccc3c2=O)cc1 | 46* | 23 | 0 | -13
Cc1cc(C(=O)NC2(O)C(=O)c3ccccc3C2=O)n(C)n1 | 38* | -96 | 31* | 11
N#Cc1ccccc1Cn1c(=O)n(CCCCC(=O)NCCc2ccccc2)c(=O)c2ccccc21 | 19 | 5 | 1 | 36*
CCOc1ccc2[nH]c3c(=O)n(CCN4CCNCC4)cnc3c2c1 | -6 | 0 | 1 | -1
O=C(OC1CSc2nc3ccccc3n2C1)c1ccc([N+](=O)[O-])o1 (stereo not given) | 40* | -38 | 11 | 5
O=C(Nc1nc(-c2ccc3c(c2)CCN3C(=O)C2CC2)cs1)c1cnccn1 | -1 | 4 | 1 | 17
Cc1cc(NC(=O)Cn2c(=O)n(CCc3ccccc3)c(=O)c3ccccc32)n[nH]1 | 8 | -3 | -1 | 5
CCn1cc2c(n1)c(=O)n(Cc1ccccc1)c(=O)n2CC(=O)Nc1ccc(C(C)C)cc1 | 23 | 14 | 3 | 8
O=C(Nc1ccccc1F)c1nc(-c2cnccn2)no1 | 5 | 0 | 3 | 6
COC(=O)c1sccc1NC(=O)COc1ccsc1C(=O)OC | 1 | 1 | 0 | -3
O=C(CCSc1nnnn1-c1ccccc1)Nc1cc(C(F)(F)F)ccc1Cl | 16 | 35* | 11 | -7
COc1cc(Cl)c(C)cc1NC(=O)Cn1c(=O)n(CC(=O)NCc2ccco2)c(=O)c2ccccc21 | 43* | -22 | 8 | 40*
COC(=O)Nc1cccn(Cc2c(Cl)cccc2Cl)c1=O | 50* | -13 | 22 | 81*
CC(=O)c1ccc(NC(=O)C2CC(=O)Nc3nc(SCc4ccccc4)nn32)cc1 (stereo not given) | 30* | 3 | 2 | 8
Cc1ccc(NC(=O)Cc2nnc3c(-c4nc(C5CC5)no4)cccn23)c(C)c1 | 8 | 7 | 9 | -13
COc1ccccc1-c1nc(-c2cn(-c3ccccc3)nn2)no1 | 4 | -3 | 4 | 12
O=C1N[C@H]2OCCC[C@H]2[C@H](c2cccc(C(=O)O)c2)N1 | 0 | -5 | -4 | -15
O=C(CCCCn1c(=O)c2ccccc2n(CC(=O)NCCC2=CCCCC2)c1=O)NCc1ccc2c(c1)OCO2 | 13 | -3 | 0 | -1
Cc1ccc(CNC(=O)CCCn2c(=O)c3ccccc3n(CC(=O)Nc3cc(C)[nH]n3)c2=O)cc1 | 1 | -1 | -2 | -4
COc1ccc2c(c1)[nH]c1c(N3CCN(C4CCCCC4)CC3)ncnc12 | -1 | 3 | 0 | -13
O=C(NCc1ccccc1Cl)C1CN(C(=O)c2cnccn2)C1 | 2 | -2 | -3 | -3
Cc1cc(C)nc(NCCC(=O)N2CCC3(CC=CCOC3)CC2)n1 | -2 | -1 | 0 | 10
O=C(O)c1ccc(Cl)c(NC(=O)C(Sc2cccc(NC(=O)c3cccc(Cl)c3)c2)c2ccccc2)c1 (stereo not given) | 11 | -5 | 1 | -1
N#Cc1c(-c2ccc3c(c2)OCO3)ccn2nc(-c3ccco3)nc12 | -7 | -23 | -8 | -10
